We go through six molecules from PubChem BioAssay.

For assay [1], the system named is Plasmodium falciparum Sir2 (PF13_0152, Sir2A). In words: pfSir2 binders on small-molecule microarrays, primary screen, biochemical, small-molecule microarray, 635 nm fluorescence (AID 1098).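 Note: score merges spot fluorescence intensity with its signal-to-noise ratio.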 As to conditions: small-molecule microarray binding, fluorescence 635 nm; higher = more signal.
Assay [2] can be described thus: small-molecule microarray binders of probe aDKK1, primary screen, biochemical, biotinylated probe, 635/667 nm fluorescence (AID 1099).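 Note: score merges 667nm spot fluorescence with signal to noise across triplicate slides.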 As to conditions: higher = more signal.
A short description of assay [3]: small-molecule microarray binders of probe aCHRDL2, primary screen, biochemical, biotinylated probe, 635/667 nm fluorescence (AID 1100). As to conditions: higher = more signal.
Assay [4] can be described thus: splicing luciferase reporter signal modulators, primary screen, spliceosome inhibition project, cell-based, HEK293, splice +/- reporter (AID 1101).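 Note: HEK293 cells carrying a splicing-competent luciferase reporter gene; test concentration not given here.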 The following applies: luminescence, 24 h, higher = more signal, called active from +8 up or from −8 down. A general note: Reporter assays use an easily measured gene product as a stand-in for the process of interest.
Assay [5] concerns the target Fibroblast growth factor 10 (Homo sapiens) (UniProt O15520). In words: FGF10 binders on small-molecule microarrays, primary screen, biochemical, small-molecule microarray, 635 nm fluorescence (AID 1102). As to conditions: FGF10 binding, fluorescence 635 nm, higher = more signal.
The subject of assay [6] is glycogen synthase kinase-3 (GSK3A per assay name; protocol says GSK3B). In words: GSK3 binders on small-molecule microarrays, primary screen, biochemical, small-molecule microarray, 635 nm fluorescence, GSK3A (AID 1103). Note: the record names both GSK3A and GSK3B. As to conditions: small-molecule microarray binding, fluorescence 635 nm; higher = more signal.
The target of assay [7] is Epidermal growth factor receptor (Homo sapiens) (UniProt P00533). The assay is described as follows: EGFR binders on small-molecule microarrays, primary screen, biochemical, small-molecule microarray, 635 nm fluorescence (AID 1104).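 Note: score merges 667 nm emission intensity with spot signal to noise over triplicate slides.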 As to conditions: EGFR binding, higher = more signal.
Assay [8] has as its target Follistatin-related protein 3 (Homo sapiens) (UniProt O95633). The assay is described as follows: FSTL3 binders on small-molecule microarrays, primary screen, biochemical, small-molecule microarray, 635 nm fluorescence (AID 1105).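 Note: score merges emission near 667 nm and signal to noise per printed spot across three slides.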 As to conditions: FSTL3 binding, higher = more signal.
In assay [9] the target is Dickkopf-related protein 1 (Homo sapiens) (UniProt O94907). In words: DKK1 binders on small-molecule microarrays, primary screen, biochemical, small-molecule microarray, 635 nm fluorescence scan (AID 1106).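 Note: score merges emission near 667 nm with signal to noise over three replicate slides.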 The following applies: DKK1 binding, higher = more signal.
The test system of assay [10] is Inhibin beta A chain (activin A). In words: INHBA (activin A) binders on microarrays, primary screen, biochemical, small-molecule microarray, 635 nm fluorescence scan (AID 1107).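 Note: mouse activin A protein probed at 4.33 µg/mL on printed slides; score merges bound-protein fluorescence near 667 nm with spot signal-to-noise.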 As to conditions: small-molecule microarray binding, higher = more signal.
For assay [11], the system named is Human papillomavirus type 1a protein E7 (residues 44-93). In words: HPV1a E7 fragment binders on microarrays, primary screen, biochemical, small-molecule microarray, residues 44-93, 635 nm fluorescence (AID 1108).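 Note: E7 fragment applied at 1 µg/mL in TBST for 1 h at 4 C; score combines spot fluorescence with its signal to noise ratio.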 As to conditions: small-molecule microarray binding, fluorescence 635 nm; higher = more signal.
Assay [12] in a line: modulators of HCV replicon luciferase signal, primary screen, HCV replication inhibitor project, Huh7 cells, luciferase reporter (AID 1109).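 Note: huh7 hepatoma cells harbouring a luciferase neomycin HCV replicon reporter; luciferase luminescence as measure of HCV replicon replication; test concentration not given here.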 The following applies: 48 h, higher = more signal. On the technique in general: Replicon systems follow genome replication, usually without infectious particles.
Assay [13] addresses Left-right determination factor 2 (Homo sapiens) (UniProt O00292). The assay is described as follows: LEFTY2 binders on small-molecule microarrays, primary screen, biochemical, small-molecule microarray, 635 nm fluorescence scan (AID 1110). As to conditions: LEFTY2 binding, higher = more signal.
Assay [14] has as its target Calmodulin-1 (Homo sapiens) (UniProt P0DP23). The assay is described as follows: CALM1 binders on microarrays, EGTA buffer, profiling panel, biochemical, small-molecule microarray, Cy5-labelled CALM1 (AID 1111).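 Note: labelled calmodulin applied in Tris saline Tween buffer holding calcium plus EGTA and DTT.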 The following applies: Cy5-CALM1 binding fluorescence, higher = more signal.
The target is the same in assay [15]. In words: calcium-bound CALM1 binders on microarrays, profiling panel, artefact control for SMM control-protein annotation, biochemical, small-molecule microarray, Cy5-labelled CALM1, plus calcium (AID 1112).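 Note: score merges spot fluorescence with signal to noise from triplicate slides.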 As to conditions: Cy5-CALM1 binding fluorescence, higher = more signal.
A short description of assay [16]: small-molecule microarray binders of probe aWnt5a, primary screen, biochemical, biotinylated probe, 635/667 nm fluorescence (AID 1113).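 Note: score merges 667 nm fluorescence intensity with signal-to-noise per printed feature.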 As to conditions: higher = more signal.
Assay [17] can be described thus: small-molecule microarray binders of probe aShh, primary screen, biochemical, biotinylated probe, 635/667 nm fluorescence (AID 1114).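 Note: probe is biotin-labelled aShh protein from a stem cell growth factor screen; measures binding of labelled protein to compounds printed on the slide; score merges feature fluorescence at 667 nm with signal-to-noise.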 As to conditions: higher = more signal.
Assay [18] is described as follows: small-molecule microarray binders of probe aNog, primary screen, biochemical, biotinylated probe, 635/667 nm fluorescence (AID 1115).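 Note: probe is biotinylated aNog protein used at 0.15 µg/mL for 1 h at 4 C; z-score combines 667 nm fluorescence of each spot with its signal to noise.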 As to conditions: higher = more signal.
The target of assay [19] is Torsin-1A-interacting protein 1 (Homo sapiens) (UniProt Q5JTV8). The assay is described as follows: LAP1 binders from COS7 cell lysate, primary screen, small-molecule microarray, 635/667 nm fluorescence (AID 1116). As to conditions: COS7-hLAP1 lysate binding, 635 nm fluorescence, higher = more signal.
Assay [20] has as its target Alpha-bungarotoxin (Bungarus multicinctus) (UniProt P60615). The assay is described as follows: alpha-bungarotoxin binders on microarray, profiling panel, artefact control for SMM control protein annotation, biochemical, small-molecule microarray, Alexa647 label, 635/667 nm fluorescence (AID 1117). The following applies: alpha-BTX-A647 binding fluorescence, higher = more signal.

Activity calls are given as the source filed them.

Sequence of Fibroblast growth factor 10 (Homo sapiens) (O15520 whole entry, looked up): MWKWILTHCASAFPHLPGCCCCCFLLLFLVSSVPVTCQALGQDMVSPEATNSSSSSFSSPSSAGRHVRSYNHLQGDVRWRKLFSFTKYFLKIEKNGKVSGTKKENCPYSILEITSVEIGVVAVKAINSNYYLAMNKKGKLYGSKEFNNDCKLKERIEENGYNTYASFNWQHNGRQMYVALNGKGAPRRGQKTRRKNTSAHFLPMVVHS
Sequence of Epidermal growth factor receptor (Homo sapiens) (P00533 whole entry, looked up): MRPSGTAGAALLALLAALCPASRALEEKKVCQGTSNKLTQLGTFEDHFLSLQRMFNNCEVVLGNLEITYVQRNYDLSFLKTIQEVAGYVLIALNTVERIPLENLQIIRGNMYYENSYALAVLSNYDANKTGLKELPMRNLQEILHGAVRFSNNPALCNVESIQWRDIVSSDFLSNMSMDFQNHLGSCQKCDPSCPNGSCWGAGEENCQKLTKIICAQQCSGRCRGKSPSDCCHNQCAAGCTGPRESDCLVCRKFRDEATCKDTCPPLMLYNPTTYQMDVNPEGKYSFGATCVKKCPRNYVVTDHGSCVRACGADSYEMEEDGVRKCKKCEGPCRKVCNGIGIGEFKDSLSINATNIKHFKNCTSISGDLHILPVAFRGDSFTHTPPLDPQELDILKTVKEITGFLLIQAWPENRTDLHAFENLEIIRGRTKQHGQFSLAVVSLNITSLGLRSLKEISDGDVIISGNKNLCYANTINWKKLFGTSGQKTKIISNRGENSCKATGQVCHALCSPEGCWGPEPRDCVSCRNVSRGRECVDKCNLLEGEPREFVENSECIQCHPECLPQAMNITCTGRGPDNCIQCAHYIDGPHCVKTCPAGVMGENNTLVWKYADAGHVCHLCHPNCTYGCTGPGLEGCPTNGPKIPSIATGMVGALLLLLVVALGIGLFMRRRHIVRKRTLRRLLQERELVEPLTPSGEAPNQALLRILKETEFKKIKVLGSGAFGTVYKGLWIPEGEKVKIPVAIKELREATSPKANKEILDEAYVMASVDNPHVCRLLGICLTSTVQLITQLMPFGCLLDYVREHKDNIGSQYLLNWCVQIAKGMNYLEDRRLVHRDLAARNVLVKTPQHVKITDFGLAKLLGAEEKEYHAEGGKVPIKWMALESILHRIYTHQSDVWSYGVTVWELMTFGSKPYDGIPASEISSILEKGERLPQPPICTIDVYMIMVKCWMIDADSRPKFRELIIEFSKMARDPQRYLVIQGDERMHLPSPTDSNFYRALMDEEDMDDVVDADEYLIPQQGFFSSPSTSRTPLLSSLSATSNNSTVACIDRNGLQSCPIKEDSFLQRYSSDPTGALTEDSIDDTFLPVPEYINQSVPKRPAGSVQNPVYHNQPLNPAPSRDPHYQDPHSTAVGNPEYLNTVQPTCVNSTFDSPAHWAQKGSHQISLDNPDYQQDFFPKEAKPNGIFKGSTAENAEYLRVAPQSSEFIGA
Sequence of Follistatin-related protein 3 (Homo sapiens) (O95633 whole entry, looked up): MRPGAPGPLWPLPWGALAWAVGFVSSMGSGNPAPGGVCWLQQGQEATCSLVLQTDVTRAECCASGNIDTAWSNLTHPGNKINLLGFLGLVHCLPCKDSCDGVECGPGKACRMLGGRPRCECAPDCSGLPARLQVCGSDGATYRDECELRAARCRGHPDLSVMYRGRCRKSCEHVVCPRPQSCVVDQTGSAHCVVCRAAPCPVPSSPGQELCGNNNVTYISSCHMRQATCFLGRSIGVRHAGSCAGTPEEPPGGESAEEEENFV
Sequence of Torsin-1A-interacting protein 1 (Homo sapiens) (Q5JTV8 whole entry, looked up): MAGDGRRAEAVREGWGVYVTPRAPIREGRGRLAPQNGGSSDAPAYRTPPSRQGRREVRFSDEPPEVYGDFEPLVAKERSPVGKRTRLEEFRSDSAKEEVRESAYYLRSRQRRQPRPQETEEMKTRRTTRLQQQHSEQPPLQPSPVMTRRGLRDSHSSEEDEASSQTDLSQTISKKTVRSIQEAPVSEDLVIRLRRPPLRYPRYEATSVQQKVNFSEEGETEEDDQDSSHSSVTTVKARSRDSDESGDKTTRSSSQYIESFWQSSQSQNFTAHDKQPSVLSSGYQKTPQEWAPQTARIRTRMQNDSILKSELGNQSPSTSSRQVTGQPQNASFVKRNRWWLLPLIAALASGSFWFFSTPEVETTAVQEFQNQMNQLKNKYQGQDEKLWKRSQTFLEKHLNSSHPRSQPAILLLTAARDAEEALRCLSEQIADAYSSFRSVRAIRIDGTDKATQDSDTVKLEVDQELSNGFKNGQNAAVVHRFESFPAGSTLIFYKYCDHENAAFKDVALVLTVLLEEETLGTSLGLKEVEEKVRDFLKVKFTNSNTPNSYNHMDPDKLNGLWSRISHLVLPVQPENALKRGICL
Sequence of Dickkopf-related protein 1 (Homo sapiens) (O94907 whole entry, looked up): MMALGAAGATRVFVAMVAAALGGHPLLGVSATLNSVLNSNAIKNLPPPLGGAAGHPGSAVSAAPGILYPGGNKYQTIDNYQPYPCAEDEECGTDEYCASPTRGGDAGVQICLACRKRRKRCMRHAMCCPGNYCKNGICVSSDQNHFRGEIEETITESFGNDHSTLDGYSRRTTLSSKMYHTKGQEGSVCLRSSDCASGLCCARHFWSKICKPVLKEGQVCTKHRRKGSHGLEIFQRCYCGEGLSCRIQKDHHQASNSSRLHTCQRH
Sequence of Left-right determination factor 2 (Homo sapiens) (O00292 whole entry, looked up): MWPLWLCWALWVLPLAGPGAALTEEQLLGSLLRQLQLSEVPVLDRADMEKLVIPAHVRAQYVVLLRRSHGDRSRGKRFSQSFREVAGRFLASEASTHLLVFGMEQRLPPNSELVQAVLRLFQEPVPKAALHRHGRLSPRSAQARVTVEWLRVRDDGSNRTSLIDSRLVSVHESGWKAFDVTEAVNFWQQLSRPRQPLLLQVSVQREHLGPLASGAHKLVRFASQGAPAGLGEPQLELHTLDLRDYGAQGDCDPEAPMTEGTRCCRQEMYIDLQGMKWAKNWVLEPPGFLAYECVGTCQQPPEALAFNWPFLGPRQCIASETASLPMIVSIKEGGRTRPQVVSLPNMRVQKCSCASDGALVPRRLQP
Sequence of Alpha-bungarotoxin (Bungarus multicinctus) (P60615 whole entry, looked up): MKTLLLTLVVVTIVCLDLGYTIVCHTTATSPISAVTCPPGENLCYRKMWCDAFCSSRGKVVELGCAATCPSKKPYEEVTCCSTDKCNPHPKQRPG

Regarding `COC(=O)C[C@H]1O[C@]2(C(=O)N(C)c3ccccc32)[C@@H](C)[C@@H]1[Si](C)(C)c1ccccc1`, the composite z-score was -0.0153 in assay [1]; -0.0571 in assay [2]; -0.261 in assay [3]; 0.988 in assay [5]; 0.96 in assay [6]; 0.753 in [7]. For the same molecule, the composite z-score in [8] was 0.837; in [9], 1.11; in [10], -0.399; in assay [11], 0.623; in assay [13], 0.469; in [14] it was -0.0495. Also, the composite z-score was -0.401 in [15]; -0.124 in assay [16]; 0.318 in [17]; -0.0446 in [18]; 0.0282 in assay [19]; 0.586 in assay [20]. The z-score in [4] was -1.25 (inactive); in [12], -2.1.

`CC(C)C(=C=CC[C@H](O)c1cccc(OCCO)c1)C[C@H](O)c1ccccn1`: the composite z-score in assay [1] was 0.406; in assay [2], -0.326; in assay [3], -0.253; in assay [5], 0.722; in assay [6], 0.476; in [7], -0.387. The composite z-score in assay [8] is 0.339; in assay [9], -0.15; in assay [10], 0.409; in assay [11], 0.106; in assay [13], -0.256; in assay [14], -0.356. Moreover, the composite z-score in assay [15] is -0.78; in assay [16], -0.096; in [17] it was -0.289; in assay [18], -0.147; in assay [19], -0.334; in assay [20], -0.579. Besides, the z-score was -0.779 (inactive) in assay [4] and -0.423 in assay [12].

Take `CN(C)C(=O)[C@]1(CCS(=O)(=O)c2ccccc2)N=C(c2ccc(OCCCO)cc2)O[C@@H]1c1ccccc1CN=[N+]=[N-]`: the composite z-score is 1.45 in assay [1]; -0.326 in assay [2]; 0.32 in [3]; 1.26 in assay [5]; 1.24 in assay [6]; -0.126 in assay [7]. Also, the composite z-score was 0.425 in assay [8]; -0.142 in [9]; 0.869 in assay [10]; 0.924 in assay [11]; -0.0755 in assay [13]; 1.98 in assay [14]. The composite z-score in assay [15] was 0.68; in assay [16], 0.0215; in assay [17] it was -0.0891; in assay [18], 0.463; in assay [19] it was 1.48; in [20] it was 1.71. The z-score in assay [4] was -0.153 (inactive); in assay [12], -2.39.

`COCCOC(=O)N1C(=O)[C@@]2(c3cc(C#CCC(C(=O)OC)C(=O)OC)ccc31)[C@H](C(N)=O)[C@H]1C(=O)O[C@H](c3ccccc3)[C@H](c3ccccc3)N1[C@@H]2c1ccccc1OCCO`: the composite z-score in assay [1] is 0.997; in [2] it was -0.202; in assay [3] it was -0.129; in assay [5], 1.37; in [6], 1.31; in assay [7], 0.958. For the same molecule, the composite z-score in [8] was 1.09; in assay [9], 0.47; in assay [10], 0.486; in assay [11], 1.31; in [13] it was 0.584; in [14], 1.44. In addition, the composite z-score in assay [15] is 0.308; in assay [16], 0.0297; in assay [17] it was -0.182; in assay [18], -0.263; in assay [19], 0.146; in assay [20], 0.899. The z-score in [4] was -1.32 (inactive); in assay [12] it was -3.36.

`COc1c(C)cc(-c2cc3c(c(CCc4ccccc4)n2)[Si](C(C)C)(C(C)C)O[C@H]3c2ccccc2)cc1C`: the composite z-score was 0.994 in [1]; -0.137 in assay [2]; -0.169 in assay [3]; -0.168 in assay [5]; -0.914 in assay [6]; -0.275 in assay [7]. Besides, the composite z-score in [8] was -0.257; in assay [9], -0.204; in assay [10], -0.0185; in assay [11], -0.52; in assay [13], -0.124; in [14], 0.261. Also, the composite z-score was 0.502 in assay [15]; 0.0136 in assay [16]; 0.0008 in assay [17]; 0.0225 in [18]; -0.445 in assay [19]; -0.176 in assay [20]. For the same molecule, the z-score is -1.48 (inactive) in assay [4] and -3.84 in assay [12].

In the case of `C=CC[C@]1(C(N)=O)N=C(c2ccc(OCCCO)cc2)O[C@H]1c1ccccc1N=[N+]=[N-]`, the composite z-score worked out at 1.56 in [1]; 1.28 in assay [2]; 1.26 in assay [3]; 1.06 in assay [5]; 0.755 in assay [6]; 0.259 in assay [7]. In addition, the composite z-score in [8] worked out at 1.03; in assay [9], 0.0701; in [10], 1.48; in assay [11] it was 0.811; in assay [13] it was 0.0562; in [14] it was 0.85. The composite z-score in [15] was 0.0151; in assay [16] it was 0.0317; in [17], 0.0611; in assay [18] it was -0.153; in assay [19], 1.29; in assay [20], 1.71. Besides, the z-score in [4] was -0.401 (inactive); in assay [12], 0.304.
